The record followed here is PubChem BioAssay AID504326 (The Scripps Research Institute Molecular Screening Center, 2011).

The whole screen tested about 340,000 compounds, of which about 990 (0.29%) were called active. The list comes from a sample in which actives are over-represented; it also holds similar structures and randomly drawn compounds. A number with no mark means an inactive call. Cut-off read from the data, not from the text of the source: active = activation above about 18%; inactive = the rest.

The test deals with Mu-type opioid receptor (Homo sapiens) + Delta-type opioid receptor (Homo sapiens) (UniProt P35372+P41143). The test is described as follows: agonists of OPRM1-OPRD1 heterodimerization, primary screen, cell-based, luminescence (AID 504326).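 Note: 0% = vehicle-treated cells and 100% = reference agonist.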 The settings on record: cells, at 9.3 µM, hits give high values.
Chain of Mu-type opioid receptor (Homo sapiens) + Delta-type opioid receptor (Homo sapiens) (P35372 whole entry, looked up): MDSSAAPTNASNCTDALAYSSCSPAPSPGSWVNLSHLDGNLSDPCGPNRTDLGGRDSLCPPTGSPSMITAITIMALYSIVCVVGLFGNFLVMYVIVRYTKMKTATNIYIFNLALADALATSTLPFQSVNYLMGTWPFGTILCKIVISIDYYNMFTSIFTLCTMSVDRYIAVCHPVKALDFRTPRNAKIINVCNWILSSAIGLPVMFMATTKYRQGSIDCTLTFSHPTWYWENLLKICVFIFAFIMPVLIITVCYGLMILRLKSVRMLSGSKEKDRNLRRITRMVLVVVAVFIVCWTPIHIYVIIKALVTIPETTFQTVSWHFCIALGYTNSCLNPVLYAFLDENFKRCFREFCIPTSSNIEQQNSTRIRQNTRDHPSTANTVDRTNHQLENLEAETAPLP
Chain of Mu-type opioid receptor (Homo sapiens) + Delta-type opioid receptor (Homo sapiens) (P41143 whole entry, looked up): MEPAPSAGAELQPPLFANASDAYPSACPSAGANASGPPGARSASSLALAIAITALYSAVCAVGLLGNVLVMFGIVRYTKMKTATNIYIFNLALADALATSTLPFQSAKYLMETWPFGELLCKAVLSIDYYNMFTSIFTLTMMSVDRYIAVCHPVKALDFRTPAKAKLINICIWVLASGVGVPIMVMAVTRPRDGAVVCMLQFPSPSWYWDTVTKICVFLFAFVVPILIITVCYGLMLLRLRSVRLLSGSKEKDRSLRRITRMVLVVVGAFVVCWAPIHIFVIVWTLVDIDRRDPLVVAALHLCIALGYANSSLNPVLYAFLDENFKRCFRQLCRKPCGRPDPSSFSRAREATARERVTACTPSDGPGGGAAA
Consider `Cc1ccc(NC(=O)COc2ccc(/C=C3/NC(=O)NC3=O)cc2)cc1`, for which the activation was 2.37%.

With `CC1CN(CCCOc2ccccc2-c2ccccc2)CC(C)O1` (configuration not stated), the activation is 4.64%.

Regarding `O=C(NC1CCC(O)CC1)c1ccc(S(=O)(=O)NCc2ccco2)cc1` (configuration not stated), the activation is -2.16%.

In the case of `CCS(=O)(=O)c1ccc(O)c(NC(=O)COc2ccc(Cl)cc2)c1`, the activation was -5.16%.

Regarding `COc1ccc(NC(=O)CCC(=O)Nc2cc(OC)c(NC(=O)c3ccco3)cc2OC)c(OC)c1`, the activation was 0.82%.

As for `CCOc1ccc(C(=O)Nc2ccc(S(=O)(=O)NCC3CCCO3)cc2)cc1OCC` (configuration not stated), the activation is -4.05%.

Turning to `CCOC(=O)c1sc(NC(=O)C2CSC3(C)CCC(=O)N23)nc1C` (configuration not stated), the activation is -4.78%.

As for `Cc1ccc(CN2C(=O)N/C(=C/c3cc(C)n(-c4ccccn4)c3C)C2=O)cc1`, the activation was -1.23%.

In the case of `O=C1CC[C@H](O)CCN1[C@H](CSc1ccc(Br)cc1)Cc1ccccc1`, the activation was -1.02%.

Take `C=CCN(C(=O)c1cc(C)cc(C)c1)C1(C(=O)Nc2ccccc2)CCN(C(C)C)CC1`: the activation is 0.59%.

`Cc1cc(C)cc(C(=O)N(CCc2ccccc2)C2=CC3CCC(C2)N3C)c1` (configuration not stated): the activation was 104% (active).

On to `CCc1ccc(N(CC(=O)NCc2cccnc2)S(=O)(=O)c2ccccc2)cc1`, for which the activation was -1.13%.

On to `CCN1CCC2(CC1)N=C(c1ccc(F)cc1)C(=S)N2C(=O)c1ccc(C)cc1`, for which the activation is 13.8%.

Consider `CNC(=O)c1[nH]cnc1C(=O)N[C@@H](CC(C)C)C(=O)OC(C)(C)C`, for which the activation is 0.92%.

`CC(NC(=O)c1ccccc1)C(=O)Nc1ccccc1` (configuration not stated): the activation is -3.96%.

As for `CCCOc1ccc(C(=O)C(CCC(CNCC)C(=O)c2ccc(OCCC)cc2)CNCC)cc1` (configuration not stated), the activation is 11.1%.

For `Cc1ccc(S(=O)(=O)N(Cc2cccc([N+](=O)[O-])c2)C(=O)N2CCN(C)CC2)cc1`, the activation is 2.18%.

With `CN1CCN(c2ccc([N+](=O)[O-])c(Sc3nc4ccccc4[nH]3)c2)CC1`, the activation is 55.9% (active).

Regarding `CSc1n[nH]c(=S)n1N`, the activation was -1.24%.

`Cc1ccc2nc(-c3ccncc3)cc(C(=O)Nc3ccncc3)c2c1`: the activation was 24% (active).

`CC(=O)c1ccc(NC(=O)C(C)NCc2ccc(Cl)cc2)cc1` (configuration not stated): the activation was -0.65%.

In the case of `Cc1cc(C)c2c(=O)[nH]c(SCC(=O)Nc3ccc(Br)cc3)nc2n1`, the activation is 2.08%.

As to `O=C(Nc1ccncc1)c1cc(-c2ccccn2)nc2ccc(Br)cc12`, the activation is -0.71%.

On to `COCCNC(=O)C(c1ccc(C)cc1)N(C(=O)CCC(=O)Nc1ccccn1)c1cccc(C)c1` (configuration not stated), for which the activation is -0.25%.

In the case of `COc1cccc(NC(C)=[N+](C)CCNS(=O)(=O)c2ccc(Cl)cc2)c1`, the activation is -2.81%.

With `CC1CCCN(CCOCCOc2ccccc2-c2ccccc2)C1` (configuration not stated), the activation was 18.4% (active).

On to `O=C(N1CCOCC1)N(Cc1ccccc1)c1ccccn1`, for which the activation is -1.92%.

Turning to `CCOC(=O)C1=C(O)/C(=C/c2ccc(OCC(=O)Nc3ccc(C)cc3)cc2)N=C1C`, the activation was 40.8% (active).

Turning to `CCOC(=O)C1(CC2CCCCO2)CCN(Cc2nc(-c3cccs3)oc2C)CC1` (configuration not stated), the activation was 45.6% (active).

Turning to `CC(=O)Nc1ccc(S(=O)(=O)N(C)c2ccc(OCC(=O)OCC(=O)N3CCCCC3)cc2)cc1`, the activation is -0.7%.

`Cc1ccc(CNC(=O)[C@@H](NC(=O)Cc2ccccc2)C(C)C)cc1`: the activation is 2.39%.

As to `COc1ccccc1C(=O)COC(=O)COc1ccc(C#N)cc1`, the activation is -3.44%.

Take `COc1cccc(CNc2nc(C(F)(F)F)nc3ccccc23)c1`: the activation was 5.18%.

In the case of `O=C(CC(c1ccccc1)c1ccccc1)NCC(O)c1ccc([N+](=O)[O-])cc1` (configuration not stated), the activation is 2.4%.

For `Cc1cc(NC(=O)c2cc3ccccc3o2)no1`, the activation was -2.3%.

Take `CN(C)c1ccc(/C=C2\NC(=S)N(Cc3ccccc3)C2=O)cc1`: the activation was 0.84%.

For the compound `COc1ccc(C(CCN(Cc2ccc(OC)c(OC)c2)C(=O)CCl)c2ccccc2)cc1` (configuration not stated), the activation was 91.3% (active).

For the compound `CCOC(=O)c1ccccc1OC(=O)Oc1ccccc1C(=O)OCC`, the activation is -2.83%.

`CCOC(=O)Cc1ncccc1C(=O)Nc1ccc(OC(F)(F)F)cc1`: the activation was -3.8%.

Turning to `CCOc1ccc(Br)cc1S(=O)(=O)Nc1ccc(C(=O)OC(C)C(=O)N(C)c2ccccc2)cc1` (configuration not stated), the activation is 2.35%.

In the case of `Cc1ccc(Nc2nc(Cl)c(C=O)s2)cc1`, the activation is 4.48%.

For `CN(C(=O)c1ccc(NC(=O)Cc2cccc(NC(=O)C3CCN(C(=O)c4ccccc4)CC3)c2)cc1)C1CC1`, the activation is -0.88%.

Turning to `COC(=O)CCCC1=CC2=C(c3ccccc3)C(=O)C(C)(OC(=O)C3CCCC3)C(=O)C2=CN1c1ccc(OC)cc1` (configuration not stated), the activation was -1.53%.

With `COc1ccc(N2C(=O)c3ccccc3NC2c2ccc(OC)c(CN3CCOCC3)c2)cc1` (configuration not stated), the activation was -3.57%.

Regarding `Cc1ccn(C(CC(=O)c2ccc(Br)cc2)C(=O)O)n1` (configuration not stated), the activation was -1.91%.

On to `N#CC(C(=O)c1ccc(S(=O)(=O)N2CCCCCC2)cc1)c1nc2ccccc2[nH]1` (configuration not stated), for which the activation is 24.1% (active).

Regarding `Cc1ccc(N=C2NC(=O)c3cccc([N+](=O)[O-])c32)cc1`, the activation was -1.31%.

On to `O=C(NCCc1ccc2c(c1)OCCO2)c1cc2ccccc2o1`, for which the activation was -0.68%.

In the case of `COc1ccc(SC[C@H](Cc2ccccc2)N2CCN(CCc3ccccc3)CCC2=O)cc1`, the activation was 26.4% (active).

Take `CCCCN(C(=O)COc1ccc(NC(C)=O)cc1)C1CCS(=O)(=O)C1` (configuration not stated): the activation was -1.71%.

On to `CN1CCN(NC(=O)Nc2ccc(Br)cc2)CC1`, for which the activation is -3.59%.

As for `CN(C)C(CNC(=O)c1ccc(S(=O)(=O)NCc2ccco2)cc1)c1ccccc1` (configuration not stated), the activation is 20.7% (active).

Turning to `Cc1ccc(-n2c(SCC(=O)NCCC3=CCCCC3)nc3n[nH]c(C)c3c2=N)cc1Cl`, the activation is 27.3% (active).

As to `COc1ccc(OC)c(CN2CCN(C(=O)CNC(=O)c3cc(C)cc(C)c3)CC2)c1`, the activation is -5.2%.

For the compound `CN(C)CCNC(=O)Cc1ccc([N+](=O)[O-])cc1`, the activation is -3.71%.

Consider `O=C(Nc1ccc(OC(F)(F)F)cc1)c1ccc2c(c1)no[n+]2[O-]`, for which the activation was 22% (active).

For the compound `CC(C)(C)OC(=O)CNC(=O)c1[nH]cnc1C(=O)N[C@@H](Cc1ccccc1)C(=O)OCc1ccccc1`, the activation is 14.2%.

Consider `O=C(c1cccc([N+](=O)[O-])c1)N1CCN(Cc2ccccc2)CC1`, for which the activation was -2.62%.

Regarding `COc1cc(C(=O)OCC(=O)NC23CC4CC(CC(C4)C2)C3)cc(OC)c1OC`, the activation is -1.44%.

On to `COc1ccc(CCNC(=O)CN(c2ccccc2)S(C)(=O)=O)cc1OC`, for which the activation was 0.27%.

As to `FC(F)(F)c1ccc2nnc(-c3c(Cl)cccc3Cl)n2c1`, the activation is -0.01%.

On to `CCc1nc2ccccc2c(C(=O)OC2CCCCC2=O)c1C` (configuration not stated), for which the activation is -2.96%.

Consider `O=C(Cc1ccc(S(=O)(=O)N2CCOCC2)s1)N1CCN(c2ccc(C(F)(F)F)cc2[N+](=O)[O-])CC1`, for which the activation is -0.92%.

Take `CCCC(=O)NC(C)C(c1cccs1)N1CCN(c2ccccc2)CC1` (configuration not stated): the activation was 25.9% (active).

As to `CC(CNc1ccc([N+](=O)[O-])c2cccnc12)Nc1c([N+](=O)[O-])cc(C(F)(F)F)cc1[N+](=O)[O-]` (configuration not stated), the activation was 0.2%.

As for `Cc1ccc(C2C(C#N)C(C#N)N3CCCN23)cc1` (configuration not stated), the activation was 0.61%.

`CC(c1ccccn1)N(C)C(=O)c1ccc2nc(Cc3cccc(Cl)c3)oc2c1` (configuration not stated): the activation was -0.53%.

Consider `CCOc1ccc(-c2c(C)n([O-])c3c([n+]2=O)CCCC3)cc1`, for which the activation is -0.63%.

Take `CCOc1cc(S(=O)(=O)NC2CC(C)(C)NC(C)(C)C2)ccc1F`: the activation was -2.58%.

Take `Cc1cccc(OCC(=O)Nc2ccccc2F)c1`: the activation is -3.72%.

Take `Cc1ccc(NC(=S)NC(NC(=O)Cc2cccc3ccccc23)C(Cl)(Cl)Cl)cc1` (configuration not stated): the activation was 43.3% (active).

For `C=CCOc1ccc(/C=C/C(=O)OC(C)C(=O)Nc2ccc(NC(C)=O)cc2)cc1` (configuration not stated), the activation is -0.11%.
